Results reported in PubChem BioAssay AID720597 (Broad Institute, 2013).
Results with a measured potency or affinity are listed apart. Active and inactive are the calls of the source.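 The calls were made as follows: active = fitted half-maximal dose no more than twice the top valid tested dose, for compounds that lower signal; inconclusive = fit invalid, or curve flat with activity between -70 and -30; inactive = potency past limit, curve flat within ±30, or signal increasing.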

target: NAD-dependent protein deacylase sirtuin-5, mitochondrial (Homo sapiens) (UniProt Q9NXA8); assay: SIRT5 deacylase inhibitors, dose response, biochemical, fluorescence imaging, cherry-pick, set 6 (AID 720597); conditions: Purified SirT5, succinyl-peptide-AMC/trypsin fluorescence; series mostly up to 15 µM;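 also: lower AMC signal can also come from blocking the trypsin step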
Sequence (Q9NXA8 whole entry, looked up): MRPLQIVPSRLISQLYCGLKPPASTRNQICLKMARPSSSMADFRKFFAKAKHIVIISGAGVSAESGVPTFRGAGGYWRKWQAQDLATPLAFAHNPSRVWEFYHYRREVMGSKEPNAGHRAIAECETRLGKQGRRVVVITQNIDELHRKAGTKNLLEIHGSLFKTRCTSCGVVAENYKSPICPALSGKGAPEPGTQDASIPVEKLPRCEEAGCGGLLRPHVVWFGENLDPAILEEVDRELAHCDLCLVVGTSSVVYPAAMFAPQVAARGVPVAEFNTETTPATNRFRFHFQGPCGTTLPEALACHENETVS

outcome, inactive:
CC(C)CC#Cc1ccc2c(c1)O[C@H](CN(C)C(=O)C1CCCCC1)[C@@H](C)CN([C@H](C)CO)S2(=O)=O
CN(C)c1ccc2c(c1)[C@@H]1C[C@@H](CC(=O)NCc3ccccc3)O[C@H](CO)[C@@H]1O2
COc1ccc(S(=O)(=O)Nc2ccc3c(c2)C(=O)N([C@H](C)CO)C[C@H](C)[C@@H](CN(C)Cc2ccc(Oc4ccccc4)cc2)O3)cc1
COc1ccc(S(=O)(=O)Nc2ccc3c(c2)C(=O)N([C@H](C)CO)C[C@H](C)[C@H](CN(C)S(=O)(=O)c2cccs2)OCCCC[C@H](C)O3)cc1
COCC(=O)N1C[C@@H](C)[C@@H](OC)CN(C)C(=O)c2ccc(NC(=O)c3cc(C)on3)cc2OC[C@@H]1C
Cc1ccccc1-c1ccc([C@H]2[C@H](CO)N3CCCCN(S(=O)(=O)c4ccc(F)cc4)C[C@@H]23)cc1
CCCC#Cc1ccc2c(c1)O[C@@H](CN(C)C(=O)c1ccccc1F)[C@@H](C)CN([C@H](C)CO)S2(=O)=O
CCNC(=O)C[C@H]1CC[C@H]2[C@@H](COC[C@@H](O)CN2C(=O)Nc2ccc(C(F)(F)F)cc2)O1
C[C@H]1CN([C@@H](C)CO)S(=O)(=O)c2ccc(C3=CCCCC3)cc2O[C@H]1CN(C)S(=O)(=O)c1ccc(F)cc1
C[C@H](CO)N1C[C@H](C)[C@@H](CN(C)Cc2ccc(C(F)(F)F)cc2)OCCCC[C@H](C)Oc2ccc(NS(=O)(=O)c3ccc(Cl)cc3)cc2C1=O
